Source: PubChem BioAssay (EPA / NIEHS)
Activity calls are given as the source filed them. How the source made its calls: active means hit-call score of the fitted dose curve at least 0.9, where 1 is the maximum; inactive means score below 0.9.

Key:
[1] = ATG_E_Box_CIS: Attagene CIS-FACTORIAL HepG2 Assay for human Enhancer Box (E-box) (AID 2282936); settings: HepG2 E-box cis-reporter transcription, actives raise or lower the signal
Summary of the method: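 Endogenous transcription factor activity was sensed in human HepG2 liver cells through transfected cis-promoter reporter units. After 24 h of dosing, total RNA was reverse-transcribed and reporter cDNA resolved by capillary electrophoresis.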

[2] = ATG_M_61_CIS: Attagene CIS-FACTORIAL HepG2 Assay for M61 Transcription Factor (Internal Marker) (AID 2282937); settings: HepG2 Attagene CIS-FACTORIAL M61 internal marker reporter; actives raise or lower the signal
Summary of the method: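 Human liver HepG2, transient MRTU transfection (cis promoter elements), 24 h compound. Total RNA → oligo(dT) RT → PCR → FAM label → HpaI → CE. Internal background marker; bidirectional fitting, DMSO = baseline.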

[3] = ATG_EGR_CIS: Attagene CIS-FACTORIAL HepG2 Assay for human Early Growth Response 1 (EGR1) (AID 2282938); settings: HepG2 Attagene CIS-FACTORIAL EGR reporter mRNA; actives raise or lower the signal
Summary of the method: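 Transient transfection of human HepG2 with multiple cis-regulated reporter units, chemical exposure 24 h, total RNA isolated. Reverse transcription, PCR, fluorescent labelling and capillary electrophoresis quantify reporter transcripts; activity fitted bidirectionally against DMSO.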

[4] = ATG_M_19_CIS: Attagene CIS-FACTORIAL HepG2 Assay for M19 Transcription Factor (Internal Marker) (AID 2282939); settings: HepG2 Attagene CIS-FACTORIAL M19 internal marker reporter; actives raise or lower the signal
Summary of the method: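 Readout: fluorescent reporter-transcript fragments by capillary electrophoresis after RT-PCR. Human HepG2 liver cells carried transfected MRTU constructs reporting endogenous transcription-factor activity; exposure 24 h. Gain or loss of signal fitted relative to DMSO.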

[5] = ATG_Ets_CIS: Attagene CIS-FACTORIAL HepG2 Assay for human Erythroblast Transformation Specific (ETS) (AID 2282941); settings: HepG2 ETS cis-reporter transcription, actives raise or lower the signal
Summary of the method: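 Multiplexed reporter transcript profiling: HepG2, 24 h treatment, total RNA to cDNA, PCR, 6-FAM labelling, HpaI cut, capillary electrophoresis. Gain- or loss-of-signal fitted against DMSO.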

[6] = biological target: Hepatocyte nuclear factor 3-beta (Homo sapiens) (UniProt Q9Y261); test: ATG_FoxA2_CIS: Attagene CIS-FACTORIAL HepG2 Assay for human Forkhead box A2 (FOXA2) (AID 2282942); settings: HepG2 cis-reporter transcription factor activity, 24 h; actives raise or lower the signal
Sequence of Hepatocyte nuclear factor 3-beta (Homo sapiens) (Q9Y261 whole entry, looked up): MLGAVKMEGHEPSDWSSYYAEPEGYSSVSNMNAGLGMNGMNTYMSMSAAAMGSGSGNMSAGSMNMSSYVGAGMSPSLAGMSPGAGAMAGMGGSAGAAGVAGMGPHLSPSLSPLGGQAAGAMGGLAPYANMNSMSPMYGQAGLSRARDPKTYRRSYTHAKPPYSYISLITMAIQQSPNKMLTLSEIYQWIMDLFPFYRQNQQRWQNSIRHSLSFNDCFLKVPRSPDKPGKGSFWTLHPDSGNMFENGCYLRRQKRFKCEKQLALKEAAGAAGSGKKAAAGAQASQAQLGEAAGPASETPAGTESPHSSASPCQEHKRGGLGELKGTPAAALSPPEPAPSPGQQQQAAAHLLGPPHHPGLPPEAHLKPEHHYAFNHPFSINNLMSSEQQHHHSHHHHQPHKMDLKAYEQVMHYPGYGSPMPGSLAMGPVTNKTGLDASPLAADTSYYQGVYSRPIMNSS
Summary of the method: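 Transient MRTU transfection of HepG2 liver cells; 24 h treatment; total RNA → oligo(dT) RT → PCR → FAM primer extension → HpaI cut → CE. Bidirectional fit vs DMSO.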

[7] = ATG_GATA_CIS: Attagene CIS-FACTORIAL HepG2 Assay for human GATA Binding Protein (AID 2282944); settings: HepG2 GATA cis-element reporter, Attagene multiplex mRNA; actives raise or lower the signal
Summary of the method: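 Read-out: fluorescent reporter mRNA fragments resolved by capillary electrophoresis after RT-PCR. Human liver HepG2 cells carried transiently transfected cis-regulated reporter constructs; chemicals incubated 24 h; gain or loss of signal fitted relative to DMSO.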

[8] = ATG_GLI_CIS: Attagene CIS-FACTORIAL HepG2 Assay for human Zinc Finger Protein GLI1 (AID 2282945); settings: HepG2, Attagene cis-factorial reporter mRNA, GLI element; actives raise or lower the signal
Summary of the method: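 HepG2 cells transiently transfected with cis-promoter multiplexed reporter units report endogenous transcription factor activity. After 24 h chemical exposure, reporter mRNA was quantified by RT-PCR, 6-FAM labelling, HpaI digestion and capillary electrophoresis, with bidirectional fitting against DMSO.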

[9] = ATG_GRE_CIS: Attagene CIS-FACTORIAL HepG2 Assay for human Glucocorticoid Response Elements (GRE) (AID 2282947); settings: HepG2 GRE cis-reporter, Attagene multiplex mRNA; actives raise or lower the signal
Summary of the method: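 Cells (HepG2) bearing transfected cis-promoter reporter transcription units were treated with chemical for 24 hours. Reporter mRNA was measured via RT-PCR with capillary electrophoresis, and activity was fitted in both directions relative to DMSO.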

[10] = ATG_ISRE_CIS: Attagene CIS-FACTORIAL HepG2 Assay for human Interferon Regulatory Factor 1 (IRF1) binding to an Interferon-Stimulated Response Element (ISRE) (AID 2282948); settings: HepG2 ISRE cis-reporter (Attagene), mRNA transcription readout; actives raise or lower the signal
Summary of the method: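 Signal reflects induction or loss of ISRE-linked reporter mRNA in transiently transfected HepG2 cells after a 24 h treatment, detected by fluorescent RT-PCR fragments on capillary electrophoresis and normalised to DMSO.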

[11] = ATG_M_32_CIS: Attagene CIS-FACTORIAL HepG2 Assay for M32 Transcription Factor (Internal Marker) (AID 2282949); settings: HepG2 Attagene cis-factorial M32 reporter, mRNA; actives raise or lower the signal;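 further: background control marker of the multiplexed CIS panel rather than a real target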
Summary of the method: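 HepG2 human liver cells transiently transfected with cis-promoter-driven multiple reporter transcription units, dosed 24 h. Reporter mRNA quantified by RT-PCR, FAM-labelled primer extension, HpaI digest and capillary electrophoresis; bidirectional fit versus DMSO baseline.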

[12] = ATG_M_06_CIS: Attagene CIS-FACTORIAL HepG2 Assay for M06 Transcription Factor (Internal Marker) (AID 2282950); settings: HepG2 Attagene CIS-FACTORIAL M06 internal marker reporter; actives raise or lower the signal
Summary of the method: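 Terse: HepG2, transient MRTU transfection (FuGene 6), 24 h dosing; total RNA, oligo(dT) RT, PCR, FAM label, HpaI cut, capillary electrophoresis; bidirectional fit vs DMSO baseline; background-control endpoint.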

[13] = biological target: Hypoxia-inducible factor 1-alpha (Homo sapiens) (UniProt Q16665); test: ATG_HIF1a_CIS: Attagene CIS-FACTORIAL HepG2 Assay for human Hypoxia Inducible Factor 1 (HIF1A) (AID 2282951); settings: HepG2 Attagene cis-factorial HIF1a reporter transcription; actives raise or lower the signal
Sequence of Hypoxia-inducible factor 1-alpha (Homo sapiens) (Q16665 whole entry, looked up, the tested form may be a part): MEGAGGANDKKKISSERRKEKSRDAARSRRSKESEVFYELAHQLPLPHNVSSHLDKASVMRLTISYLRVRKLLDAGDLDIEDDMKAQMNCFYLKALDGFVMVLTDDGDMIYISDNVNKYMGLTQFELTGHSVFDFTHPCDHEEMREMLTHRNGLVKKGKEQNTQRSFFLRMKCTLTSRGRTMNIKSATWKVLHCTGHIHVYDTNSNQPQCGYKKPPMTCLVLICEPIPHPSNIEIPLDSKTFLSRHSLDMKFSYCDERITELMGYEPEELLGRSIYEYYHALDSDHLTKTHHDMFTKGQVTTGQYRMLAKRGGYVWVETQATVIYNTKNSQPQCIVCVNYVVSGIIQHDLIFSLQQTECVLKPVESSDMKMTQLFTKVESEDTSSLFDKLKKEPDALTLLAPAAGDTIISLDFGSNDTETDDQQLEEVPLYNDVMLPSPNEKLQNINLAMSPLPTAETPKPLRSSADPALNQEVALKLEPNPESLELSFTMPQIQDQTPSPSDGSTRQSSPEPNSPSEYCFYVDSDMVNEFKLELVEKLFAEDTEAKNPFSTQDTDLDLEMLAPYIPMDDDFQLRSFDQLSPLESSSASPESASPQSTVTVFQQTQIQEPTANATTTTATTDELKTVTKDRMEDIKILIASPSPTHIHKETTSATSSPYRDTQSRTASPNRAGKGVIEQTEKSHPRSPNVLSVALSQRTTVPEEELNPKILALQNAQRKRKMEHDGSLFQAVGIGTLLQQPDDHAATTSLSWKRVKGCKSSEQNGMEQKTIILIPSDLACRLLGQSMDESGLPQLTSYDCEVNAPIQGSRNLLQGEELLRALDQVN
Summary of the method: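 Transient MRTU transfection of human HepG2 liver cells, 24 h compound treatment, then total RNA isolation, oligo(dT) reverse transcription, PCR amplification, fluorescent labelling and capillary electrophoresis of reporter fragments. Gain or loss relative to DMSO.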

[14] = biological target: Hepatocyte nuclear factor 6 (Homo sapiens) (UniProt Q9UBC0); test: ATG_HNF6_CIS: Attagene CIS-FACTORIAL HepG2 Assay for human Hepatocyte Nuclear Factor 6 (HNF6) (AID 2282952); settings: HepG2 Attagene cis-factorial HNF6 reporter transcription; actives raise or lower the signal
Sequence of Hepatocyte nuclear factor 6 (Homo sapiens) (Q9UBC0 whole entry, looked up, the tested form may be a part): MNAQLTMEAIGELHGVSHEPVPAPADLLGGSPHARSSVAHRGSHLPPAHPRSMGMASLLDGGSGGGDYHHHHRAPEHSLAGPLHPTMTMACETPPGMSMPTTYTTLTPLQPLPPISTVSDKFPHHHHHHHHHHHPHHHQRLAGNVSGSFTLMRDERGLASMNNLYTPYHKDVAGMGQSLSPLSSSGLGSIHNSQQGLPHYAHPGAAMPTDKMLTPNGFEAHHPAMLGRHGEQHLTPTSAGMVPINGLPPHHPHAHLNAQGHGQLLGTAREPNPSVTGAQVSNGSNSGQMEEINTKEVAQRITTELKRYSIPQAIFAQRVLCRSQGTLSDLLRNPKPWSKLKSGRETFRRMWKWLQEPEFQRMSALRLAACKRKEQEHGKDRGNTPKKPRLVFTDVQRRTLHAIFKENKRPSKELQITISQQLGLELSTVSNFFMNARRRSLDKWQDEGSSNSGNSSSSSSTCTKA
Summary of the method: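 First, HepG2 cells were transfected with the multiplexed cis reporter library and dosed with chemical for 24 h. Next, RNA was reverse-transcribed, PCR-amplified and fluorescently labelled. Finally, HpaI-digested fragments were read by capillary electrophoresis.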

[15] = biological target: Heat shock factor protein 1 (Homo sapiens) (UniProt Q00613); test: ATG_HSE_CIS: Attagene CIS-FACTORIAL HepG2 Assay for human Heat Shock Transcription Factor 1 (HSE) (AID 2282953); settings: HepG2 HSE cis-reporter, Attagene RNA transcription; actives raise or lower the signal
Sequence of Heat shock factor protein 1 (Homo sapiens) (Q00613 whole entry, looked up, the tested form may be a part): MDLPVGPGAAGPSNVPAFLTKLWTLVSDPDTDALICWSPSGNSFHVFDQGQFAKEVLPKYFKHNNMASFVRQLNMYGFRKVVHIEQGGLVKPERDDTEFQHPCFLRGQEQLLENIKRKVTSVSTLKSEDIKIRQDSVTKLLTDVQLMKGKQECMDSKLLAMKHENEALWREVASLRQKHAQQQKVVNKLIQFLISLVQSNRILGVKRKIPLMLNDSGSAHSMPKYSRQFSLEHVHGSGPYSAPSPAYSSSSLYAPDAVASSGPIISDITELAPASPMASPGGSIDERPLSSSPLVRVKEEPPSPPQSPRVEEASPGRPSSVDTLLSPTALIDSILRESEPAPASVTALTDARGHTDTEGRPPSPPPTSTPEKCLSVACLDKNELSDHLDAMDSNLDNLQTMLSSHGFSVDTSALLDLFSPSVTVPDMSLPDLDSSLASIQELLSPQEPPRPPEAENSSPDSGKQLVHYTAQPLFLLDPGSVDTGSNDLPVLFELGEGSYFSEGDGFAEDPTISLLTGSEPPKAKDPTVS
Summary of the method: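 Read-out: fluorescence of reporter-specific RT-PCR fragments separated by capillary electrophoresis. HepG2 carrying transfected cis-element reporter units; 24 h dosing; activity fitted in both directions relative to DMSO baseline.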

[16] = ATG_MRE_CIS: Attagene CIS-FACTORIAL HepG2 Assay for human Metal Responsive Element (MRE) (AID 2282954); settings: HepG2 MRE cis-reporter transcription, Attagene multiplex; actives raise or lower the signal
Summary of the method: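 Cells were transfected with cis-promoter reporter transcription units, then dosed for 24 h. RNA was reverse-transcribed, amplified, fluorescently labelled and resolved by capillary electrophoresis, and activity was fitted in both directions relative to DMSO.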

[17] = ATG_PBREM_CIS: Attagene CIS-FACTORIAL HepG2 Assay for human Phenobarbital-responsive Enhancer Module (PBREM) (AID 2282955); settings: HepG2 PBREM cis-reporter, Attagene multiplexed transcription; actives raise or lower the signal
Summary of the method: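 Endogenous transcription factors in human liver HepG2 cells drive a PBREM cis-element reporter, whose transcript level after 24 h treatment is quantified by RT-PCR with capillary electrophoresis; activity fitted in both directions against DMSO.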

[18] = ATG_FoxO_CIS: Attagene CIS-FACTORIAL HepG2 Assay for human Forkhead box O (FoxO) (AID 2282943); settings: HepG2 Attagene cis-reporter, FoxO element, mRNA; actives raise or lower the signal
Summary of the method: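 24 h chemical exposure, HepG2 with transient cis-MRTU transfection. RNA extraction, oligo(dT) RT, reporter-specific PCR, primer-extension labelling, HpaI digestion, CE fragment analysis; bidirectional fit, DMSO baseline.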

[19] = biological target: Bile acid receptor (Homo sapiens) (UniProt Q96RI1); test: ATG_IR1_CIS: Attagene CIS-FACTORIAL HepG2 Assay for human Nuclear Receptor Subfamily 1 Group H Member 4 (NR1H4), IR1 submotif (AID 2282946); settings: IR1 reporter transcription, actives raise or lower the signal
Sequence of Bile acid receptor (Homo sapiens) (Q96RI1 whole entry, looked up): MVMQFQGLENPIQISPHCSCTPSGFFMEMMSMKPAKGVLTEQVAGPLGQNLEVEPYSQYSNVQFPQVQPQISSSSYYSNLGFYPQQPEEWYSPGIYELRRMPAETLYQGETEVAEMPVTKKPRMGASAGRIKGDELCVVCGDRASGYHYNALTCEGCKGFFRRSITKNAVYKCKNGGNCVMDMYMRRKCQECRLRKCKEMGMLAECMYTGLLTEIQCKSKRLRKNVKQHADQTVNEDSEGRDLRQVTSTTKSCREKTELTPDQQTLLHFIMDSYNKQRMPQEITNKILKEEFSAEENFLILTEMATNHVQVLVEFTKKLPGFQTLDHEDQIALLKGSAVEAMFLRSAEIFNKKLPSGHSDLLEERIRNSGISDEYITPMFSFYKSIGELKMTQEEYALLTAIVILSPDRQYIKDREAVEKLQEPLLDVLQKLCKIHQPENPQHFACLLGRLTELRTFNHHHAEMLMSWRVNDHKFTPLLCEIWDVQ
Summary of the method: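 Readout: reporter transcript levels by RT-PCR with fluorescent capillary electrophoresis, from HepG2 cells transiently transfected with multiplexed cis-regulated reporters and dosed 24 h. Gain- or loss-of-signal fitted versus DMSO negative control.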

[20] = ATG_ERE_CIS: Attagene CIS-FACTORIAL HepG2 Assay for Estrogen Response Element (ERE) (AID 2282940); settings: HepG2 ERE cis-reporter, Attagene RNA transcript; actives raise or lower the signal
Summary of the method: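 Readout: reporter mRNA induction by RT-PCR, FAM-labelled primer extension, HpaI digestion and capillary electrophoresis, 24 h after dosing transfected HepG2 cells. Endogenous transcription factors act on cis-element-regulated reporters. Gain or loss fitted against DMSO.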

Measured: AC50

O=C(O)c1cc(C(=O)O)cc([N+](=O)[O-])c1
not listed: [18] | [19] | [20]
inactive: all other assays above

C1=CC2C3C=CC(C3)C2C1 (stereo not drawn)
not listed: [4] | [16] | [20]
inactive: all other assays above

C=CCCC(=O)/C=C/C1C(C)=CCCC1(C)C (stereo not drawn)
active: [1] 160 µM | [16] 150 µM
not listed: [4] | [10] | [13] | [15] | [18] | [19] | [20]
inactive: all other assays above

CC1(C)O[C@@H]2C[C@H]3[C@@H]4CCC5=CC(=O)C=C[C@]5(C)[C@@]4(F)[C@@H](O)C[C@]3(C)[C@]2(C(=O)CO)O1
active: [9] 0.419 µM
not listed: [4] | [13] | [14] | [15] | [17] | [20]
inactive: all other assays above

Cc1ccc2c(c1)C(=O)OC2=O
not listed: [4] | [19] | [20]
inactive: all other assays above

CCCCCCCCCCCC(=O)OCC(O)CO (stereo not drawn)
not listed: [4] | [9] | [19]
inactive: all other assays above

O=C(Nc1ccc2c(c1)Cc1ccccc1-2)C(F)(F)F
active: [13] 22.6 µM
not listed: [4] | [7] | [18] | [20]
inactive: all other assays above

CCCCCC(=O)CC
not listed: [5] | [9] | [12] | [18] | [20]
inactive: all other assays above

O=C1OC(=O)c2c(Cl)c(Cl)c(Cl)c(Cl)c21
active: [6] 33.2 µM
not listed: [4] | [9] | [20]
inactive: all other assays above
